# What was measured:
# Assay in all cases: DAPPL (digital affinity profiling via proximity ligation, sequencing); 10 mM Tris-HCl pH 7.5, 50 mM NaCl, 1 mM DTT, 4% glycerol, room temperature, 30 min; GST-TFs on glutathione beads, 16-mer random dsDNA library, 0.1% formaldehyde crosslink after washing; high values mean tight binding
# Conditions in all cases: protein: recombinant; tags: N-terminal GST; dsDNA, one strand shown
# [1] = molecular target: ELF1 (Homo sapiens, UniProt P32519 1-619)
# Method in brief: (§1)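 Pools were built from human transcription factors expressed in yeast as GST fusions, captured on glutathione beads and DNA-barcoded, along with a tag-only sample. Incubation with 200 nmole of a 16-mer random double-stranded DNA library lasted 30 min at room temperature in Tris/NaCl/DTT/glycerol buffer, and was followed by washing, 0.1% formaldehyde crosslinking, proximity ligation, PCR amplification and Illumina NextSeq500 sequencing. Binding signal is the quotient of each hexamer's read frequency for a factor and its frequency for the tag-only sample.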
# [2] = molecular target: T1, SPIC (Homo sapiens, UniProt Q8N5J4 1-248)
# T1 sequence: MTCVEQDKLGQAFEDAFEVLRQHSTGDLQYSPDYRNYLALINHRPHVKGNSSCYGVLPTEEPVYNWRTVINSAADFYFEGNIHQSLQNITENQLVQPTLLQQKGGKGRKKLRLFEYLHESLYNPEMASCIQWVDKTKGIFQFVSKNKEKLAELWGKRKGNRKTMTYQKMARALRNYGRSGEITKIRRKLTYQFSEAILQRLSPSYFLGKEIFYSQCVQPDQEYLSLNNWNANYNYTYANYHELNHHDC
# Method in brief: as §1
# [3] = molecular target: T2, ELK4 (Homo sapiens, UniProt P28324-2 1-405)
# T2 sequence: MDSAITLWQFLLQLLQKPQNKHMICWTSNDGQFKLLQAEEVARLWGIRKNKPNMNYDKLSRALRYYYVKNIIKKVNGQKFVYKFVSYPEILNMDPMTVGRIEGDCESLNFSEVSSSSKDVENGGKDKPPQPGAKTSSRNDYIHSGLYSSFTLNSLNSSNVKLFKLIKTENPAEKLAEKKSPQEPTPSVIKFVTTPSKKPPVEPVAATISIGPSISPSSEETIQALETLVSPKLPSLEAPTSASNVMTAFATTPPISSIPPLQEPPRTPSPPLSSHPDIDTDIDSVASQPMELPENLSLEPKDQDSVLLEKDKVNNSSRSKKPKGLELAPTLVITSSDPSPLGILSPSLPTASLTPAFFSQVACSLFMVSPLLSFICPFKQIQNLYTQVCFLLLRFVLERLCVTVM
# Method in brief: as §1
# [4] = molecular target: T3, ETV2 (Homo sapiens, UniProt O00321 1-342)
# T3 sequence: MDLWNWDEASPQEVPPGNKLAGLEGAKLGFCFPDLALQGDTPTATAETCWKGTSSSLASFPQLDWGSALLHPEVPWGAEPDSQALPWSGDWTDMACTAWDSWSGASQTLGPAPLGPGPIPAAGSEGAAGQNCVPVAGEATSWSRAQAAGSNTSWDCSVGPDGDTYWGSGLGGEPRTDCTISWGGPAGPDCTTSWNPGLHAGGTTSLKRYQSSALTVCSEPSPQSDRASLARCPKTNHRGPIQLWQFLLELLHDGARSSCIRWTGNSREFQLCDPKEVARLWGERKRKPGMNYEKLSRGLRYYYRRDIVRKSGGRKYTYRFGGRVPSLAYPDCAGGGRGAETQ
# Method in brief: as §1
# [5] = molecular target: T4, ERF (Homo sapiens, UniProt P50548 1-548)
# T4 sequence: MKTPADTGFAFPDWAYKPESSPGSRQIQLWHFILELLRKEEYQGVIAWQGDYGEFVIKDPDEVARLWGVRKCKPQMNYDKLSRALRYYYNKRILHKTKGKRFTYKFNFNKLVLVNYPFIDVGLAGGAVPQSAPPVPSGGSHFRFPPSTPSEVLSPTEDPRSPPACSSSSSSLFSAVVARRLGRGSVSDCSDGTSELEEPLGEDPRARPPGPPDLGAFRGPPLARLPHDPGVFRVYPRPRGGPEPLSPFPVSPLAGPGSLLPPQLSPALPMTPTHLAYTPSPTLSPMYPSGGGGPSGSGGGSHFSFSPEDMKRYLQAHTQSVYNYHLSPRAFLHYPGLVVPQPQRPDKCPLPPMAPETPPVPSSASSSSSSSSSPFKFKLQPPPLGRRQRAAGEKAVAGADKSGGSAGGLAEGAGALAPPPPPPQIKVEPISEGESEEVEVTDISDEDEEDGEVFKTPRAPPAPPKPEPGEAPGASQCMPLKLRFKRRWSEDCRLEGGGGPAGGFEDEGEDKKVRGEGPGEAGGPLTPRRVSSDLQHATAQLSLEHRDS
# Method in brief: as §1
# [6] = molecular target: T5, ELK1 (Homo sapiens, UniProt P19419 1-428)
# T5 sequence: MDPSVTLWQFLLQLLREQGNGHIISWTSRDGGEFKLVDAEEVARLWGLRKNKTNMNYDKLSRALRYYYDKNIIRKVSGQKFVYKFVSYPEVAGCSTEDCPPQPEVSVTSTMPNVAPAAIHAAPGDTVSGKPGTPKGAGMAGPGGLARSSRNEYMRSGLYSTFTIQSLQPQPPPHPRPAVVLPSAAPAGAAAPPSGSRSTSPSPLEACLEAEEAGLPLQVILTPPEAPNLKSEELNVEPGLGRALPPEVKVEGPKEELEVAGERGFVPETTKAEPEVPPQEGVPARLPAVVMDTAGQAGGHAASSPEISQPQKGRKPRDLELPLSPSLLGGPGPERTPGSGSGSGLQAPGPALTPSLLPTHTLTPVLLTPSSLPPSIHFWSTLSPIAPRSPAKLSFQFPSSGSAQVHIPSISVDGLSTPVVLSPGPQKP
# Method in brief: as §1
# [7] = molecular target: T6, ETV7 (Homo sapiens, UniProt Q9Y603 1-341)
# T6 sequence: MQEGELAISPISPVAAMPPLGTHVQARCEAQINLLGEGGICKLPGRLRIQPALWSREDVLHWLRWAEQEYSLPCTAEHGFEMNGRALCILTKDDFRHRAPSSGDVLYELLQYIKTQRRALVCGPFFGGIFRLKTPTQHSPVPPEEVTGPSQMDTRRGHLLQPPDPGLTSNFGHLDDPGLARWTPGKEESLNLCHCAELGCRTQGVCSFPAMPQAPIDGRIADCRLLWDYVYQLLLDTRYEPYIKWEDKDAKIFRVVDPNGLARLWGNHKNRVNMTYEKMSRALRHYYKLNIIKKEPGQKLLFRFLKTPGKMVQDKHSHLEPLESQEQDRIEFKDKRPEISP
# Method in brief: as §1
# [8] = molecular target: T7, GABPA (Homo sapiens, UniProt Q06546 1-454)
# T7 sequence: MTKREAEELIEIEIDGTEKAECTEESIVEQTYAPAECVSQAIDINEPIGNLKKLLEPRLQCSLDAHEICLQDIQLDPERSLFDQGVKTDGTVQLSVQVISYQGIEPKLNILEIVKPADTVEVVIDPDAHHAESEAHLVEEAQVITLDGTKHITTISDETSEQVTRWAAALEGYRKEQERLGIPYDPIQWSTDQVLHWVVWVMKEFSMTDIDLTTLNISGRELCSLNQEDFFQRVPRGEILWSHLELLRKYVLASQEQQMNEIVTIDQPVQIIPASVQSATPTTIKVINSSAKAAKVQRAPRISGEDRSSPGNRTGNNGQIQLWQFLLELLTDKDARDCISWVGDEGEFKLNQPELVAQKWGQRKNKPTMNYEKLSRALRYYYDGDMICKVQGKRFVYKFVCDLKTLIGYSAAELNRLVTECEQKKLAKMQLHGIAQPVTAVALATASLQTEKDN
# Method in brief: as §1
# [9] = molecular target: T8, ELF3 (Homo sapiens, UniProt P78545 1-371)
# T8 sequence: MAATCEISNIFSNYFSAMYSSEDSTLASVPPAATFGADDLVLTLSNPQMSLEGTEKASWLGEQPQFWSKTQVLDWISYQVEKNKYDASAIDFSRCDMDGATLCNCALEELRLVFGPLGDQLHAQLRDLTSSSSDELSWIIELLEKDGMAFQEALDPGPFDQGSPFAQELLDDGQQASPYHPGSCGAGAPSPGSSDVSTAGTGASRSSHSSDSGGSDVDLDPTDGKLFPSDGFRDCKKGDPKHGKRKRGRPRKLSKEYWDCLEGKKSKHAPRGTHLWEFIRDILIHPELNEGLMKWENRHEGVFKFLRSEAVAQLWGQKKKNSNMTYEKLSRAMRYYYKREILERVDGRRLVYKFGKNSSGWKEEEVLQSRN
# Method in brief: as §1
# [10] = molecular target: T9, ELK3 (Homo sapiens, UniProt P41970 1-407)
# T9 sequence: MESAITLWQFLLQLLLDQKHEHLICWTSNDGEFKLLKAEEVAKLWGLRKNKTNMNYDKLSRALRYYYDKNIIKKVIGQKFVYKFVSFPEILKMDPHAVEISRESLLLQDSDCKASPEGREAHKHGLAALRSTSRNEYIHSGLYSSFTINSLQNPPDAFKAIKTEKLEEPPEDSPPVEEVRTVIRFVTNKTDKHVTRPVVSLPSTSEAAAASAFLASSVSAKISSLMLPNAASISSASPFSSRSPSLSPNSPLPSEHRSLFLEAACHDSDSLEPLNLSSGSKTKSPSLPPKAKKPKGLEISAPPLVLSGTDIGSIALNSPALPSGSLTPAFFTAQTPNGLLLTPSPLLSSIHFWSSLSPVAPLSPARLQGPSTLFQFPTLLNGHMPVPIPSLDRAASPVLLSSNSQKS
# Method in brief: as §1
# [11] = molecular target: CRX (Homo sapiens, UniProt O43186 1-299)
# Chain of CRX (O43186 whole entry): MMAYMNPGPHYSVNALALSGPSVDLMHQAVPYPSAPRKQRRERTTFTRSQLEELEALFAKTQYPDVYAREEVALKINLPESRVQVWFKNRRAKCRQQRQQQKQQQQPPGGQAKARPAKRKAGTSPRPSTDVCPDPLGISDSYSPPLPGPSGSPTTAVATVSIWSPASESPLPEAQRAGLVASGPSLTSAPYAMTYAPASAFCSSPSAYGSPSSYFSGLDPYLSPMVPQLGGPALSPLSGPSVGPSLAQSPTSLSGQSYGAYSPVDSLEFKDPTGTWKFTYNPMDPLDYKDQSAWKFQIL
# Method in brief: as §1
# [12] = molecular target: T10, SPDEF (Homo sapiens, UniProt O95238 1-335)
# T10 sequence: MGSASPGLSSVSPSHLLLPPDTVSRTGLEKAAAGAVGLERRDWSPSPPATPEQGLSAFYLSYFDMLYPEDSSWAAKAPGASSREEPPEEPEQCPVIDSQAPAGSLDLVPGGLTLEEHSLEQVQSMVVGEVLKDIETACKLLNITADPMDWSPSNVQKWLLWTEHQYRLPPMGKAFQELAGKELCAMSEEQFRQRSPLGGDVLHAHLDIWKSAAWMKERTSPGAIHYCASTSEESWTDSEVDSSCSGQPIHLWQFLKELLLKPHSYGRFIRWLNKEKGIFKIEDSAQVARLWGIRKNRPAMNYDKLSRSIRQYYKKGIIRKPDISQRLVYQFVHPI
# Method in brief: as §1
# [13] = molecular target: T11, EHF (Homo sapiens, UniProt Q9NZC4 1-300)
# T11 sequence: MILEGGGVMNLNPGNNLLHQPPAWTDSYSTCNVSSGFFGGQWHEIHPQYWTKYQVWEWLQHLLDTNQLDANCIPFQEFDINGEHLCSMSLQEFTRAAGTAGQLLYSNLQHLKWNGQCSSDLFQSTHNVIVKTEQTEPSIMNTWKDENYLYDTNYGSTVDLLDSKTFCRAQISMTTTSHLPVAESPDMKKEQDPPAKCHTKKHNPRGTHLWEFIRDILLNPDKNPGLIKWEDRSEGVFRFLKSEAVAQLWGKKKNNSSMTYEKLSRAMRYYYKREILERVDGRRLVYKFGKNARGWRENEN
# Method in brief: as §1
# Chain of ELF1 (P32519 whole entry, the tested form may be a part): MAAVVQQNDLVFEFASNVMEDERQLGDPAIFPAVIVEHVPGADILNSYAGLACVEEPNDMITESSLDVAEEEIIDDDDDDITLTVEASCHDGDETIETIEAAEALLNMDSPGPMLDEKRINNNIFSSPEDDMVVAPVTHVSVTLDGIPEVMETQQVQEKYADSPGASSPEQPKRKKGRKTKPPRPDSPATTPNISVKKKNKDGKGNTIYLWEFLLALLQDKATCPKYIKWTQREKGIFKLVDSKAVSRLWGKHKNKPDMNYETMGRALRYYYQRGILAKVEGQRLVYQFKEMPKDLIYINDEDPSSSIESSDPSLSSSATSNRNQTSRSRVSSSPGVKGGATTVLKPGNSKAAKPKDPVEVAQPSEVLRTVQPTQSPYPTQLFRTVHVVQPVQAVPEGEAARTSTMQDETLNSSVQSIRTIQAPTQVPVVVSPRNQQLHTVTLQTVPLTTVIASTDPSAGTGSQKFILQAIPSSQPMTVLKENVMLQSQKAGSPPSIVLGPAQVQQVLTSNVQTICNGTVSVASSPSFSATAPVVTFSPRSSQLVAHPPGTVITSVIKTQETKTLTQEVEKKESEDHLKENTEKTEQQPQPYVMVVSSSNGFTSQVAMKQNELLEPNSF
sequence,measurement,setting,value
CGCTGT,binding signal,[1],"1.01 fold enrichment (6-mer frequency, TF over GST control)"
same,binding signal,[2],"1.1 fold enrichment (6-mer frequency, TF over GST control)"
same,binding signal,[3],"1.04 fold enrichment (6-mer frequency, TF over GST control)"
same,binding signal,[4],"1.01 fold enrichment (6-mer frequency, TF over GST control)"
same,binding signal,[5],"1.12 fold enrichment (6-mer frequency, TF over GST control)"
GACATG,binding signal,[6],"1.01 fold enrichment (6-mer frequency, TF over GST control)"
same,binding signal,[2],"1.1 fold enrichment (6-mer frequency, TF over GST control)"
same,binding signal,[7],"1.03 fold enrichment (6-mer frequency, TF over GST control)"
ATAGTC,binding signal,[8],"1.01 fold enrichment (6-mer frequency, TF over GST control)"
same,binding signal,[2],"1.1 fold enrichment (6-mer frequency, TF over GST control)"
same,binding signal,[3],"1.04 fold enrichment (6-mer frequency, TF over GST control)"
same,binding signal,[9],"1.07 fold enrichment (6-mer frequency, TF over GST control)"
GATCAC,binding signal,[6],"1.01 fold enrichment (6-mer frequency, TF over GST control)"
same,binding signal,[1],"1.02 fold enrichment (6-mer frequency, TF over GST control)"
same,binding signal,[10],"1.16 fold enrichment (6-mer frequency, TF over GST control)"
same,binding signal,[2],"1.01 fold enrichment (6-mer frequency, TF over GST control)"
same,binding signal,[9],"1.04 fold enrichment (6-mer frequency, TF over GST control)"
same,binding signal,[11],"1.09 fold enrichment (6-mer frequency, TF over GST control)"
same,binding signal,[12],"1 fold enrichment (6-mer frequency, TF over GST control)"
AGATAC,binding signal,[13],"1 fold enrichment (6-mer frequency, TF over GST control)"
same,binding signal,[2],"1.05 fold enrichment (6-mer frequency, TF over GST control)"
same,binding signal,[9],"1.01 fold enrichment (6-mer frequency, TF over GST control)"

# Reference: paper PMC7862700, “An all-to-all approach to the identification of sequence-specific readers for epigenetic DNA modifications on cytosine”
